# Screen size: about 350,000 compounds; about 450 (0.13%) were called active. The rule behind the calls is not given here. Not all results are given here. Entries with a potency or affinity are not part of this list.
# Test: inhibitors of VEEV TC-83 cytopathic effect, confirmation, Vero cells (AID 588727)
# Conditions: VEEV TC-83 cytopathic effect inhibition, at 20 µM
# [1] = stronger effect = higher value unless noted
# [2] = measured here: 10K pilot screen inhibition, stronger effect = higher value
smiles,measurement,setting,value
O=c1c2ccccc2nc(-c2ccco2)n1-c1nc2ccccc2s1,inhibition,[1],1.81% (inactive)
FC(F)Oc1ccc(NC(=S)N2CCc3ccccc32)cc1,inhibition,[1],0.39% (inactive)
Cc1ccccc1C(=O)N1CCC(C(=O)Nc2sccc2C(N)=O)CC1,inhibition,[1],2.51% (inactive)
CN(Cc1ccc(O)cc1)C1CCCCC1,inhibition,[1],1.27% (inactive)
OCC1(CCOc2ccccc2)CCN(Cc2ccncc2)CC1,inhibition,[1],0.23% (inactive)
OCC1(CCOc2ccccc2)CCN(Cc2cn[nH]c2-c2ccc(F)cc2)CC1,inhibition,[1],2.7% (inactive)
C=CCOc1ccc(C=Nc2ccc(Cl)cc2)c(O)c1,inhibition,[1],0.47% (inactive)
Cc1c(C(=O)N(C)CCn2ccnc2C)oc2c(F)cccc12,inhibition,[1],1.03% (inactive)
CCN(CC)C(=O)c1sc(NC(=O)c2ccoc2C)c(C(=O)OC)c1C,inhibition,[1],1.79% (inactive)
O=C(NCCN1CCOCC1)c1ccc(/C=C2\Sc3ccccc3N(Cc3ccccc3F)C2=O)cc1,inhibition,[1],10.8% (inactive)
CN1CCN(CCCNC(=O)c2ccc(/C=C3\Oc4ccccc4N(Cc4ccccc4F)C3=O)cc2)CC1,inhibition,[1],13.6% (inactive)
COc1ccccc1N1CCN(C(=S)Nc2ccccc2)CC1,inhibition,[1],1.3% (inactive)
CC(C)Oc1ccc(Cl)cc1Nc1nc(NCCO)nc(N2CCCC2)n1,inhibition,stronger effect = higher value,4.93% (inactive)
same,inhibition,[2],4.53%
Cc1ccc(NC(=O)CN2C(=O)NC3(CCCc4ccccc43)C2=O)c([N+](=O)[O-])c1 (stereo not given),inhibition,[1],1.12% (inactive)
Cc1ccccc1NS(=O)(=O)c1nnc(NC(=O)c2ccccc2F)s1,inhibition,stronger effect = higher value,1.96% (inactive)
same,inhibition,[2],3.31%
C(=C\c1ccncc1)/c1ccccc1,inhibition,[1],0.98% (inactive)
CC1(C)CC(=O)C=C(/C=C/c2ccccc2)C1,inhibition,[1],0.62% (inactive)
Cc1ccnc(SCc2cc(=O)c(OC(=O)c3cc([N+](=O)[O-])ccc3Cl)co2)n1,inhibition,[1],0.24% (inactive)
CCOC(=O)c1sc(=S)sc1SCc1cccc(C(F)(F)F)c1,inhibition,[1],inactive
O=S1(=O)C=C(SCc2ccc(F)cc2)Nc2ccccc21,inhibition,[1],inactive
CCCc1c(NC(=O)Nc2ccc(F)cc2)cnn1-c1ccc(Cl)cc1,inhibition,[1],3.23% (inactive)
CCCc1c(C(=O)Nc2ccc(F)cc2F)cnn1-c1ccccc1,inhibition,[1],inactive
CCCc1c(C(=O)NNc2cccc(Cl)c2)cnn1-c1ccccc1,inhibition,[1],2.24% (inactive)
CCCc1c(C(=O)Nc2ccc(F)cc2)cnn1-c1ccccc1,inhibition,[1],7.43% (inactive)
CC(Sc1nc2ncc(Cl)cc2[nH]1)C(=O)c1c(N)n(C)c(=O)n(C)c1=O (stereo not given),inhibition,[1],10.7% (inactive)
Cn1ncc2c(=O)[nH]cnc21,inhibition,[1],0.51% (inactive)
CC(=O)Nc1ccc(S(=O)(=O)N(C)CC(=O)OCC(=O)N(CC(C)C)C2CCS(=O)(=O)C2)cc1 (stereo not given),inhibition,[1],6.9% (inactive)
COc1ccc(NC(=O)CN(C)C(=O)c2cn(-c3ccccc3)nc2-c2cccnc2)cc1,inhibition,[1],6.98% (inactive)
CSCCC(NS(=O)(=O)c1ccc(Cl)cc1)C(=O)OCC(=O)NC12CC3CC(CC(C3)C1)C2 (stereo not given),inhibition,[1],2.38% (inactive)
O=C1Nc2ccccc2C1(O)c1ccccc1O (stereo not given),inhibition,[1],0.23% (inactive)
COc1c(NC(C)=O)c2c(c([N+](=O)[O-])c1OC)C(=O)OC2,inhibition,[1],0.9% (inactive)
COc1cc2c(O)c3c(c(-c4ccc5c(c4)OCO5)c2cc1OC)C(=O)OC3,inhibition,[1],8.81% (inactive)
O=S(=O)(NCc1ccccc1Cl)c1ccc(-n2cnnn2)cc1,inhibition,[1],1.99% (inactive)
CCC(=O)NC(=S)NNC(=O)c1ccc(OC)cc1,inhibition,[1],3.83% (inactive)
CCCOc1ccc(C(=O)NNC(=S)NC(=O)c2ccccc2)cc1,inhibition,[1],7.4% (inactive)
C=CCNC(=S)NNC(=O)c1ccc(OCCC)cc1,inhibition,[1],1.27% (inactive)
CCCCC(=O)NC(=S)NNC(=O)c1ccc(OC)cc1,inhibition,[1],11% (inactive)
CCCn1c(N)c(C(=O)CSc2nnc(N)s2)c(=O)[nH]c1=O,inhibition,[1],8.01% (inactive)
CCC1(CC)NC(=O)N(CC(=O)Nc2ccc(C)cc2C)C1=O,inhibition,[1],1.89% (inactive)
Cc1cn([C@H]2C[C@H](O)[C@@H](CNC(=O)[C@@H]3CCCN3Cc3ccccc3)O2)c(=O)[nH]c1=O,inhibition,[1],1.26% (inactive)
COCC(=O)N1CCCC(C(=O)c2ccc(-c3ccccc3)c(F)c2)C1 (stereo not given),inhibition,[1],3.71% (inactive)
COc1cc(/C=C/C(=O)c2ccc(NS(=O)(=O)c3ccc(C)cc3)cc2)ccc1OC(F)F,inhibition,[1],42.9% (inactive)
COc1cc(OC)c(OC)cc1/C=C/C(=O)c1ccc(NS(=O)(=O)c2ccc(C)cc2)cc1,inhibition,[1],6.43% (inactive)
COCCNC(=O)CCCn1c(=O)c2cc(OC)c(OC)cc2n(CC(=O)Nc2ccccc2OC)c1=O,inhibition,[1],1.37% (inactive)
O=C(CCc1ccccc1)N1CCN(c2ccc(Cl)cc2)CC1,inhibition,[1],0.61% (inactive)
CCCN(CCC)CCCNC(=O)c1ccc2c(Cl)c3c(nc2c1)CCC3,inhibition,[1],inactive
CCCCN(CC)CCNC(=O)c1ccc2c(Cl)c3c(nc2c1)CCC3,inhibition,[1],inactive
COc1cc2cc(C(=O)N/N=C/c3ccc(F)cc3)[nH]c2cc1OC,inhibition,[1],2.5% (inactive)
CCN1CCN(c2cc(C)c3cc(NC(=S)N4CCN(c5ccc(F)cc5)CC4)ccc3n2)CC1,inhibition,[1],0.9% (inactive)
Cc1nn(Cc2cccc(C(=O)O)c2)c(C)c1[N+](=O)[O-],inhibition,[1],1.46% (inactive)
O=c1c2ccccc2nc2n1C(CSc1ccccc1)CS2 (stereo not given),inhibition,[1],1% (inactive)
Nc1ccccc1SCC1CSc2nc3ccccc3c(=O)n21 (stereo not given),inhibition,[1],1.18% (inactive)
O=C(Nc1ccccc1SCC1CSc2nc3ccccc3c(=O)n21)c1ccccc1Cl (stereo not given),inhibition,[1],13.7% (inactive)
O=C(Nc1ccccc1SCC1CSc2nc3ccccc3c(=O)n21)c1ccccc1 (stereo not given),inhibition,[1],7.04% (inactive)
CC(NC(=O)Cn1c(=O)[nH]c2ccsc2c1=O)C12CC3CC(CC(C3)C1)C2 (stereo not given),inhibition,[1],4.05% (inactive)
O=C(N/N=C/c1ccc(F)cc1)c1cc(-c2ccc3c(c2)OCO3)n[nH]1,inhibition,[1],3.22% (inactive)
CN(CC(=O)Nc1ccc(F)cc1)C(=O)COC(=O)/C=C/c1ccccc1[N+](=O)[O-],inhibition,[1],5.33% (inactive)
COc1ccc(/C=N/Nc2nonc2N)cc1,inhibition,[1],0.29% (inactive)
COc1ccc(C2c3c(ncn(CCN4CCOCC4)c3=N)Oc3ccc4ccccc4c32)cc1OC (stereo not given),inhibition,[1],1.27% (inactive)
COc1ccc(C2c3c(ncn(CCCO)c3=N)Oc3ccc4ccccc4c32)cc1OC (stereo not given),inhibition,[1],4.99% (inactive)
Cc1ccc2sc(NNC(=O)C3=COCCO3)nc2c1C,inhibition,[1],2.26% (inactive)
CN(C)/C=C/C(=O)c1ccccc1OCc1cnc(Cl)s1,inhibition,[1],inactive
CC(C)(C)OC(=O)N1CCN(C(=O)c2[nH]cnc2C(=O)N[C@@H](Cc2ccccc2)C(=O)OCc2ccccc2)CC1,inhibition,[1],2.09% (inactive)
CC(C)(C)OC(=O)[C@H](Cc1ccccc1)NC(=O)c1nc[nH]c1C(=O)N1CCN(c2ccccc2)CC1,inhibition,[1],5.56% (inactive)
O=C(CSc1ncn[nH]1)N/N=C/c1ccc(Br)cc1,inhibition,[1],0.58% (inactive)
Cc1ccccc1NC(=O)COC(=O)C1C2CC3OC(=O)C1C3C2 (stereo not given),inhibition,[1],0.18% (inactive)
Cc1nc2c(c(=O)n1CCC1=CCCCC1)c1nc3ccccc3nc1n2/N=C/c1ccccc1,inhibition,[1],inactive
Cc1onc(-c2ccccc2)c1-c1nnc(CN2CCN(S(=O)(=O)c3ccccc3F)CC2)o1,inhibition,[1],7.39% (inactive)
Cc1ccc(C(=O)NCC(=O)Nc2ncccc2C)s1,inhibition,[1],inactive
COc1ccc(C(=O)NC(=O)Nc2ncccc2C)cc1,inhibition,[1],3.84% (inactive)
CCCCc1nc2sc3c(c2c(=O)n1NC(=O)c1ccco1)CC(C)(C)OC3,inhibition,[1],0.57% (inactive)
OCCNC(=S)NCc1ccccc1,inhibition,[1],0.77% (inactive)
O=C(NCC(=O)N(c1cccc(F)c1)C(C(=O)NC1CCCC1)c1cccnc1)c1cccs1 (stereo not given),inhibition,[1],inactive
Cc1sc2nc(CN(C(=O)c3cccs3)C3CCCC3)[nH]c(=O)c2c1C,inhibition,[1],5.66% (inactive)
O=C(C1CCCCC1)N(Cc1nc2sc3c(c2c(=O)[nH]1)CCCC3)Cc1cccs1,inhibition,[1],2.95% (inactive)
Cc1n[nH]c(=S)n1/N=C/c1ccc(-c2ccccc2[N+](=O)[O-])o1,inhibition,[1],2.62% (inactive)
Cc1nnc(C)n1/N=C/c1ccc(-c2ccccc2Cl)o1,inhibition,[1],inactive
Cc1ccc(-c2ccc(/C=N\n3cnnc3)o2)c(Br)c1,inhibition,[1],1.33% (inactive)
S=c1[nH]nc(-c2ccccn2)n1/N=C/c1ccc(-c2ccccc2Cl)o1,inhibition,[1],24.7% (inactive)
S=c1[nH]nc(-c2cccc(Cl)c2)n1/N=C/c1ccc(-c2ccccc2Br)o1,inhibition,[1],23.7% (inactive)
Clc1ccccc1-c1ccc(/C=N/n2cnnc2)o1,inhibition,[1],1.39% (inactive)
COc1ccc(CNC(=O)CNC(C)c2ccc(F)cc2)cc1 (stereo not given),inhibition,[1],inactive
O=C(Cn1nc(Cc2cccnc2)c2ccccc2c1=O)NCc1ccc(F)cc1,inhibition,[1],"0% [measured here: 10K pilot screen inhibition, stronger effect = higher value]"
same,outcome,[1],inactive
Cc1ccc(NC(=O)CSc2ncn[nH]2)cc1S(=O)(=O)N1CCOCC1,inhibition,[1],0.49% (inactive)
O=C(CNS(=O)(=O)c1ccccc1)OCc1cccc([N+](=O)[O-])c1,inhibition,[1],6.33% (inactive)
CN1CCN(c2nc3c(c(=O)[nH]c(=O)n3C)n2CCOc2ccccc2)CC1,inhibition,[1],1.82% (inactive)
COC(=O)C(NC(=O)CCC(=O)N[C@@H](C(=O)OC)c1ccccc1)c1ccccc1 (stereo not given in full),inhibition,[1],0.43% (inactive)
O=C(Nc1ccccc1Cl)OC1CCCCC1,inhibition,[1],0.52% (inactive)
Cc1c(C(=O)N(C)Cc2ccc(OC(F)F)cc2)oc2ccccc12,inhibition,[1],inactive
Cn1c(=O)c2c(nc(N/N=C/c3c(O)n(C4CCCCC4)c(=S)[nH]c3=O)n2C)n(C)c1=O,inhibition,[1],0.22% (inactive)
C/C(=N\NC(=O)c1ccncc1)c1c(O)n(Cc2ccccc2)c(=O)[nH]c1=O,inhibition,[1],2.16% (inactive)
CNc1ccc(Br)cc(C(=O)/C=C/c2ccc3c(c2)OCO3)c1=O,inhibition,stronger effect = higher value,7.74% (inactive)
same,inhibition,[2],6.21%
CNc1ccc(Br)cc(C(=O)/C=C/c2ccc(OC)cc2OC)c1=O,inhibition,stronger effect = higher value,1.14% (inactive)
same,inhibition,[2],6.96%
CNc1ccc(Br)cc(C(=O)/C=C/c2cccc(OC)c2OC)c1=O,inhibition,[1],13.1% (inactive)
CNc1ccc(Br)cc(C(=O)/C=C/c2ccc(OC)cc2)c1=O,inhibition,[1],7.55% (inactive)

# — PubChem BioAssay AID588727 (Southern Research Specialized Biocontainment Screening …, 2011)
